CRFR2-BP ag – CRF-BP/CRF-R2 complex agonism; activation, % at 13.2 µM; AID 588473; actives 0.46% (n = 350,000); HEK293 CRF-R2/CRF-BP, calcium dye fluorescence (FLIPR); percent of saturating CRF peptide response;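 active = activation of at least 50%, plus an integration ratio under a set limit after plate pattern correction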
NR3A LBD binder – modulators (binders) of human NR3A ligand-binding domain; NR3A LBD differential scanning fluorimetry, Tm shift; 0% = protein alone, 100% = glycine-bound protein; Tm shift relative to glycine control, % at 25 µM; actives 2.5% (n = 340,000);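 active = melting temperature shift of at least 10% of the positive control shift, at one fixed dose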
ANO1 block – blocks the mouse calcium-activated chloride channel TMEM16A; Q8BHY3; normalized B-score (activity score, 25-100; higher = stronger inhibition) at 10 µM; HEK293 TMEM16A/YFP iodide influx fluorescence, ionomycin; actives 1.2% (n = 310,000);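 active = ratio plate-corrected score three or more library SD toward inhibition, starting fluorescence score within five deviations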;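 also: score derived from kinetic fluorescence span divided by baseline fluorescence per well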
MPTP block – inhibitors of mitochondrial permeability transition pore; AID 602449; actives 1.4% (n = 360,000); isolated mouse mitochondria, Ca2+ swelling absorbance, 30 min; inhibition, % at 10 µM;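 active = inhibition of 50% or more, scaled per plate between neutral and stimulator controls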
CRFR2-BP antag – antagonists of CRF-binding protein/CRF-R2 receptor complex; actives 0.59% (n = 350,000); HEK293 CRF-R2/CRF-BP, CRF-induced calcium fluorescence; inhibition, % at 11.8 µM; AID 588475;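 active = inhibition of the ligand-induced calcium signal above about 50% at the single tested concentration, limit read from the data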
ANO1 activ – activates or potentiates the mouse TMEM16A chloride channel; Q8BHY3; HEK293 TMEM16A/YFP-H148Q/I152L, iodide quench fluorescence; active compounds read low; B-score at 10 µM; actives 0.3% (n = 340,000); AID 623877;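 active = fluorescence-ratio B-score plate-corrected deviation score at least 3 library SD below zero, with starting fluorescence score within 5 deviations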;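 also: channel opened by trigger with iodide after compound preincubation; score built on the fluorescence ratio of max minus min over baseline; more negative score means more quench and so TMEM16A activation or potentiation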
MPTP counter – membrane potential counter-screen of mitochondrial pore inhibitors; actives 78% (n = 5,000); inhibition, % at 10 µM; isolated mitochondria, Rhodamine 123 fluorescence; shares compounds with MPTP block; AID 624504; in the data active = inhibition above about 22%
Numbers stand for hits. Only some compounds are listed: those with a hit (about 5.1% of all), similar ones and a draw of the others.

Screening CN(CCNC(=O)C1CCCN(c2ncnc3c2nc2n3CCCCC2)C1)Cc1ccccc1 (stereo unspecified) returned CRFR2-BP ag inactive, NR3A LBD binder inactive, ANO1 block inactive, MPTP block inactive, CRFR2-BP antag inactive and ANO1 activ inactive.
`O=C(CNS(=O)(=O)c1cccc2nsnc12)NCCc1ccccc1` gave CRFR2-BP ag inactive, NR3A LBD binder inactive, ANO1 block inactive, MPTP block inactive, CRFR2-BP antag inactive and ANO1 activ inactive.
`Cc1ccc(SCCC(=O)Nc2ccccc2Br)cc1` gave CRFR2-BP ag inactive, NR3A LBD binder inactive, ANO1 block inactive, MPTP block inactive, CRFR2-BP antag inactive and ANO1 activ inactive.
Screening O=C1NC(=S)S/C1=C\c1cccc([N+](=O)[O-])c1 returned CRFR2-BP ag inactive, NR3A LBD binder 12, MPTP block 82, CRFR2-BP antag 55, ANO1 activ inactive and MPTP counter 95.
Screening COc1ccc(NC(=O)CSc2ncccc2C(=O)OC(C)C)cc1OC returned CRFR2-BP ag inactive, NR3A LBD binder inactive, ANO1 block inactive, MPTP block 71, CRFR2-BP antag inactive, ANO1 activ inactive and MPTP counter 60.
CCOC(=O)c1ccc(NC(=O)Nc2ccc(OC)c(OC)c2)cc1 was read as CRFR2-BP ag inactive, NR3A LBD binder 16, ANO1 block inactive, MPTP block 65, CRFR2-BP antag inactive, ANO1 activ inactive and MPTP counter 69.
Screening CCc1ccc(-c2cc(C)no2)cc1S(=O)(=O)NCCc1ccccc1 returned CRFR2-BP ag inactive, NR3A LBD binder inactive, ANO1 block inactive, MPTP block inactive, CRFR2-BP antag inactive and ANO1 activ inactive.
Screening O=C(Nc1ccccc1)Nc1ccc(F)c([N+](=O)[O-])c1 returned CRFR2-BP ag inactive, NR3A LBD binder 26, ANO1 block 25, MPTP block 94, CRFR2-BP antag inactive, ANO1 activ inactive and MPTP counter 99.
`CCc1nc2ccc(C(=O)NCCc3c[nH]c4ccccc34)cn2c1N(C)CCCc1ccccc1` gave MPTP block inactive.
Cc1ccc(NC(=O)COC(=O)CC2CC3CCC2C3)cc1S(=O)(=O)N1CCOCC1 (stereo unspecified) was read as CRFR2-BP ag inactive, NR3A LBD binder inactive, MPTP block inactive, CRFR2-BP antag inactive and ANO1 activ inactive.
CC(C)(C)C(=O)NC(=S)NNC(=O)c1ccncc1 was read as CRFR2-BP ag inactive, NR3A LBD binder inactive, ANO1 block inactive, MPTP block inactive, CRFR2-BP antag inactive and ANO1 activ inactive.
`Cc1nnc(SC(C(=O)Nc2ccc(Cl)c([N+](=O)[O-])c2)c2ccccc2)[nH]c1=O` (stereo unspecified) gave CRFR2-BP ag inactive, NR3A LBD binder inactive, ANO1 block inactive, MPTP block 74, CRFR2-BP antag inactive, ANO1 activ inactive and MPTP counter 51.
For CC1CCCCN1CC(O)COCc1ccc(Cl)cc1 (stereo unspecified) the results were CRFR2-BP ag inactive, NR3A LBD binder inactive, ANO1 block inactive, MPTP block inactive, CRFR2-BP antag inactive and ANO1 activ inactive.
Screening COc1ccc(-c2noc(CNS(=O)(=O)c3ccc(NC(C)=O)cc3)n2)cc1OC returned CRFR2-BP ag inactive, NR3A LBD binder inactive, ANO1 block inactive, MPTP block inactive, CRFR2-BP antag inactive and ANO1 activ inactive.
For COc1ccccc1CC1CC(=O)N(c2ccc([N+](=O)[O-])cc2)C1=O (stereo unspecified) the results were CRFR2-BP ag inactive, MPTP block inactive and CRFR2-BP antag inactive.
`CCOc1ccc(NC(=O)Nc2cc(OCC(F)(F)F)cc(OCC(F)(F)F)c2)cc1` gave CRFR2-BP ag inactive, NR3A LBD binder inactive, ANO1 block inactive, MPTP block 80, CRFR2-BP antag inactive, ANO1 activ inactive and MPTP counter 71.
`CCOC(=O)c1sc(NC(=O)c2ccc(S(=O)(=O)N3CCCCC3)cc2)nc1-c1ccccc1` gave CRFR2-BP ag inactive, NR3A LBD binder 13, ANO1 block inactive, MPTP block 50, CRFR2-BP antag inactive, ANO1 activ inactive and MPTP counter 32.
Screening Cc1ccc(C(=O)NCCCNC(=O)c2ccccc2F)cn1 returned CRFR2-BP ag inactive, NR3A LBD binder inactive, ANO1 block inactive, MPTP block inactive, CRFR2-BP antag inactive and ANO1 activ inactive.
Screening O=C(N/N=C/c1cn(-c2cccs2)nc1-c1ccccc1)c1ccccc1O returned CRFR2-BP ag inactive, NR3A LBD binder 26, ANO1 block 100, MPTP block 99, CRFR2-BP antag inactive, ANO1 activ inactive and MPTP counter 32.

Bioassay records (PubChem)
